Data: PubChem BioAssay (NCI)
About 79,000 compounds went through this panel and 15% of them were active in at least one assay; those are over-represented in the sample as a whole. A number with no mark means an inactive call. Active and inactive are the calls of the source. Rule as the data show it: active = growth inhibition above about 70%; inactive = the rest.

Key:
[1] = NCI Yeast Anticancer Drug Screen. Data for the rad50 strain (AID 155);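 also: 0% = growth of vehicle-only cultures of the same strain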; conditions: S. cerevisiae rad50 strain growth inhibition, stronger effect = higher value
Outline: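 Vehicle-treated cultures provide the reference for the growth inhibition reported for compound-exposed, repair-deficient yeast.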

[2] = NCI Yeast Anticancer Drug Screen. Data for the mec2-1 strain (AID 157); conditions: S. cerevisiae mec2-1 strain, stronger effect = higher value
Outline: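 Cells of the genetically defined mec2-1 yeast strain are incubated with test compound. Inhibition of growth is calculated against vehicle-treated controls.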

[3] = NCI Yeast Anticancer Drug Screen. Data for the sgs1 mgt1 strain (AID 161);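 also: 0% = growth of cultures given vehicle only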; conditions: S. cerevisiae sgs1 mgt1 strain, stronger effect = higher value
Outline: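 Genetically altered yeast, compound exposure, growth inhibition relative to vehicle.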

[4] = NCI Yeast Anticancer Drug Screen. Data for the cln2 rad14 strain (AID 165);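 also: 0% = growth equal to vehicle treated cultures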; conditions: S. cerevisiae cln2 rad14 strain, stronger effect = higher value
Outline: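 The screen exposed genetically defined yeast (cln2 rad14) to test compounds and scored growth inhibition relative to vehicle-treated controls.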

[5] = NCI Yeast Anticancer Drug Screen. Data for the bub3 strain (AID 167); conditions: S. cerevisiae bub3 mutant strain, stronger effect = higher value
Outline: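 Mutant yeast screening strain plus compound; vehicle-treated cultures serve as the 0% inhibition reference.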

[6] = NCI Yeast Anticancer Drug Screen. Data for the mlh1 rad18 strain (AID 175); conditions: S. cerevisiae mlh1 rad18 strain growth inhibition, stronger effect = higher value
Outline: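 Compound-treated yeast growth, normalised to vehicle controls. Strain bears defined DNA repair mutations.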

[7] = at 5.0 µM (retest, dose inferred, filed as 0.5)
[8] = at 50.0 µM (retest, dose inferred, filed as 5.0)

Row | SMILES | growth inhibition [1, 7] | growth inhibition [1, 8] | growth inhibition ([1]; at 50.0 µM) | growth inhibition [2, 7] | growth inhibition [2, 8] | growth inhibition ([2]; at 50.0 µM) | growth inhibition [3, 7] | growth inhibition [3, 8] | growth inhibition ([3]; at 50.0 µM) | growth inhibition [4, 7] | growth inhibition [4, 8] | growth inhibition ([4]; at 50.0 µM) | growth inhibition [5, 7] | growth inhibition [5, 8] | growth inhibition ([5]; at 50.0 µM) | growth inhibition [6, 7] | growth inhibition [6, 8] | growth inhibition ([6]; at 50.0 µM)
1 | Cc1ccnc2c1ccc1c(C)ccnc12 | 10% | 98% (active) | 99% (active) | -17% | 99% (active) | 99.1% (active) | 14% | 99% (active) | 99.2% (active) | -21% | 97% (active) | 98.5% (active) | -25% | 98% (active) | 99.1% (active) | 1% | 98% (active) | 99% (active)
2 | CCCN1C(=O)c2ccccc2C1=O | 9% | 2% | 20.4% | 1% | -3% | -6.65% | -3% | 4% | 14.1% | 10% | 2% | 36.6% | 10% | 17% | -0.55% | 4% | 0% | 9.5%
3 | CCOc1ccccc1-c1nc2c(s1)C(=O)c1ccccc1C2=O | 87% (active) | 98% (active) | 90% (active) | 100% (active) | 99% (active) | 91.4% (active) | 85% (active) | 98% (active) | 92% (active) | 52% | 98% (active) | 89.9% (active) | 98% (active) | 98% (active) | 92.3% (active) | 94% (active) | 98% (active) | 91.8% (active)
4 | COC(=O)C1CCC(c2ccccc2)CC1C(=O)OC (configuration not stated) | 2% | 10% | 24.9% | 0% | 6% | 20.9% | 1% | 12% | 33% | 5% | 12% | 24% | 25% | 31% | 71.2% (active) | -3% | 9% | 28.6%
5 | O=S(=O)(O)c1cc2ccccc2c(O)c1N=Nc1ccccc1 | 1% | 97% (active) | -33.1% | -1% | 98% (active) | -16% | 1% | 98% (active) | -3.25% | -16% | 97% (active) | 31.1% | -1% | 98% (active) | -0.1% | 2% | 98% (active) | 7.6%
6 | CC(C)(C)c1ccc(OC(=O)Nc2ccc(Cl)cc2[N+](=O)[O-])c(Br)c1 | -31% | 32% | 33% | 2% | 9% | 64.2% | 3% | 37% | 68.5% | 3% | 7% | 90.8% (active) | 1% | 14% | 20.1% | 10% | 38% | 77.5% (active)
7 | CCCCSc1n[nH]c(=O)nc1SC | -142% | 88% (active) | 47.1% | -63% | 79% (active) | 48.6% | -57% | 83% (active) | 46.5% | -56% | 90% (active) | 73.8% (active) | -64% | 87% (active) | 52.4% | -114% | 94% (active) | 50.9%
8 | COc1ccc(C2COc3cc(O)c(O)cc3C2)cc1 (configuration not stated) | 95% (active) | 99% (active) | 99.6% (active) | 95% (active) | 99% (active) | 99.6% (active) | 93% (active) | 99% (active) | 99.8% (active) | 46% | 99% (active) | 99.6% (active) | 98% (active) | 99% (active) | 99.6% (active) | 99% (active) | 99% (active) | 98.2% (active)
9 | Cc1nc(-n2nc(-c3ccccc3)cc2-c2ccccc2)sc1C(/C=C\c1ccc([N+](=O)[O-])cc1)=N/NC(=S)NN | 4% | 87% (active) | 61.3% | 3% | 86% (active) | 37.1% | 11% | 91% (active) | 80.7% (active) | 0% | 67% | 10.8% | 25% | 88% (active) | 65.7% | -2% | 80% (active) | 64.8%
10 | Brc1ccc(C2SCc3nc4ccccc4n32)cc1 (configuration not stated) | 2% | 89% (active) | 74.5% (active) | 7% | 51% | 24.8% | 12% | 57% | 96.1% (active) | -10% | 37% | 56.6% | -2% | 88% (active) | 92.3% (active) | -2% | 54% | 78.7% (active)
11 | c1cc[c]([Sn]([NH]c2ncnc3[nH]cnc23)([NH]c2ncnc3[nH]cnc23)[c]2ccccc2)cc1 | -10% | 93% (active) | 71% (active) | -6% | 95% (active) | 47.6% | 2% | 96% (active) | 58.3% | -2% | 73% (active) | 29.4% | -4% | 95% (active) | 57.4% | -7% | 94% (active) | 89.2% (active)
12 | Cc1cc(Cl)c(O)c(-c2cc(-c3cccc([N+](=O)[O-])c3)c3c(N)[nH]c(=S)nc3n2)c1 | -6% | 46% | 28.6% | -6% | 23% | 23.2% | 3% | 38% | 20.3% | 12% | 33% | 55% | -5% | 45% | -6.15% | 5% | 50% | 25.8%
13 | Clc1ccc2[nH]c(-c3ccccc3)c(-c3ccccn3)c2c1 | 81% (active) | 94% (active) | 96.2% (active) | 80% (active) | 98% (active) | 94.5% (active) | 93% (active) | 98% (active) | 97.7% (active) | 81% (active) | 97% (active) | 94% (active) | 93% (active) | 97% (active) | 96.7% (active) | 96% (active) | 97% (active) | 95.4% (active)
14 | O=C(NCCCNCCNC(=O)c1cc(-c2ccccc2)nc2ccccc12)c1cc(-c2ccccc2)nc2ccccc12 | -22% | 93% (active) | 98.6% (active) | -12% | 98% (active) | 99.2% (active) | -4% | 89% (active) | 99.1% (active) | 28% | 94% (active) | 99.3% (active) | -23% | 99% (active) | 99.1% (active) | 5% | 98% (active) | 99.3% (active)
15 | CC(C)c1ccc(C(=O)OC2CCCCC2)cc1 | 7% | 97% (active) | 73.3% (active) | 8% | 100% (active) | 9.4% | 7% | 96% (active) | 46% | 4% | 98% (active) | 58.1% | 1% | 100% (active) | 88.7% (active) | 2% | 96% (active) | 62.2%
16 | O=C1OC(c2ccccc2)CC1Cc1ccccc1 (configuration not stated) | -10% | -15% | 1.7% | -32% | 3% | -0.25% | -2% | 8% | -12.9% | 9% | -5% | -6.55% | -2% | 6% | 29.1% | -17% | -21% | -33.8%
17 | C1CCC(OC2CCCCO2)OC1 (configuration not stated) | -2% | 76% (active) | 70.3% (active) | -22% | 36% | 21.2% | -11% | 56% | 62.1% | -2% | 66% | 65.2% | -8% | 71% (active) | 77.3% (active) | -9% | 92% (active) | 66%
18 | ClCc1nnc2n1-c1ccc(Cl)cc1SC2 | 3% | 68% | 12.4% | 0% | 64% | 25.9% | -21% | 66% | 35.3% | 13% | 88% (active) | 6.15% | 3% | 92% (active) | 20.9% | -20% | 87% (active) | 24.1%
19 | O=C(O)C(CS)Nc1c2ccccc2nc2ccccc12 (configuration not stated) | 17% | 88% (active) | 88.6% (active) | 10% | 64% | 39.5% | 11% | 76% (active) | 65% | 17% | 47% | 68.5% | -5% | 71% (active) | 37.5% | 16% | 81% (active) | 91.2% (active)
